Results filed as inconclusive are left out. A number with no mark means an inactive call. Active and inactive are the calls of the source. Calls follow the shape of the dose curve; as a rule, active = well fitted activation curve with a large enough effect in the repeat runs; inconclusive = weak or mixed curves; inactive = flat fitted curve, though single readings scatter.
Assay: A CellTox Green Cytotoxicity Assay to monitor cytotoxicity in HEK293 cells - 8 hour (AID 1224884); also: nearly all actives have a fitted effect of over 35% in size
Conditions: CellTox Green fluorescence; series mostly up to 76.8 µM; cytotoxicity increase: at the top concentration
Source text: National Center for Advancing Translational Sciences [NCATS]
NIH Chemical Genomics Center [NCGC]
U.S. Environmental Protection Agency [EPA]
National Institutes of Environmental Health Sciences [NIEHS]
National Toxicology Program [NTP]
Cell-based models are critical for drug discovery. Determining the natural cytotoxic effects resulting from test compounds is an essential research activity. A CellTox Green Cytotoxicity Assay to monitor cytotoxicity in real time of continues cell culture during 40 hours of the compound treatment was used to screen Tox21 10K library compounds in Hek293 cells. CellTox Green Cytotoxicity Assay is a nonlytic, homogeneous, biofluorescent method to measure cytotoxicity in cell culture after experimental manipulation. The assay system uses a proprietary asymmetric cyanine dye that is excluded from viable cells but preferentially stains the dead cell's DNA. […] Viable cells produce no appreciable increases in fluorescence. Therefore, the fluorescence signal produced by the binding interaction with dead cell DNA is proportional to cytotoxicity.
The mixture of Hek293 cell suspension and reagents were dispensed at 600cells/6 ul/well in 1536-well tissue culture treated black solid bottom plates using a Multidrop dispenser. After the assay plates were incubated at a 37 C/5% CO2 incubator for 5 hours, 23 nL of compounds dissolved in DMSO, positive and negative controls was transferred to the assay plate by a pintool work station. The plates were incubated at 37 C for 40 hours. The fluorescence intensity were measured at 0h, 8h, 16h, 24h, 32h and 40h time points using ViewLux plate reader during compound treatment.
% is scaled to controls: 0 for no effect and ±100 for the full control effect; potency is read from the fitted curve at half-maximal effect.

Structure (SMILES)	cytotoxicity increase	Potency
CC1(C)C(=O)C(C)(C)C1=O	-4.13%	
Cc1nc2ccc(Cl)cc2[nH]1	2.3%	
O=C1Nc2ccccc2C1=O	15.8%	
O=S(=O)(O)c1ccc(Cl)cc1	0.0442%	
C/C=C(\C)C=O	-17.5%	
C=CCOC(=O)CCCCCCCC	-0.808%	
Cc1cc2c(cc1CC(=O)c1sccc1S(=O)(=O)Nc1onc(C)c1Cl)OCO2	-12.8% [at 35.3 µM]	
CC(C)C(C)C	-9.27%	
NC[C@H]1O[C@H](O[C@H]2[C@H](O)[C@@H](O[C@H]3O[C@H](CO)[C@@H](O)[C@H](N)[C@H]3O)[C@H](N)C[C@@H]2N)[C@H](N)[C@@H](O)[C@@H]1O	1.34% [at 15.8 µM]	
CCCC(=O)OC	-9.04%	
C=CCn1cc[n+](C)c1	-8.65%	
C=COCCCCO	-2.51%	
CCCC[O][Al]([O]CCCC)[O]CCCC	-7.86%	
CCOc1ccccc1OCCN[C@H](C)Cc1ccc(OC)c(S(N)(=O)=O)c1	-12.3% [at 35.3 µM]	
CNC(=O)c1c(I)c(NC(C)=O)c(I)c(C(=O)O)c1I	0.38% [at 35.3 µM]	
CN1CCN(C(=O)C2CCCCC2)CC1	-5.05% [at 35.3 µM]	
CC/C=C\CCCCCCCCCCOC(C)=O	2.46%	
C=CC(=O)CC	-0.81%	
Nc1ccc(C(=O)NCC(=O)O)cc1	-3.95% [at 35.3 µM]	
O=Cc1ccccc1S(=O)(=O)O	-7.25%	

Structure (SMILES)	cytotoxicity increase	Potency
CCC(C)(C)C	11.5%	
CCOC(=O)c1ccc(N(C)C)cc1	-7.38%	
O=C1CCCc2c(O)cccc21	-6.82% [at 35.3 µM]	
CC(C)C[P+](C)(CC(C)C)CC(C)C	29.8%	
COc1cc(C(=O)NC2CCCNC2)cc(OC)c1OC (stereo not given)	-0.0869% [at 35.3 µM]	
O=c1[nH]c(=O)c2cn[nH]c2[nH]1	-1.29%	
O=Cc1ccc(C(=O)O)cc1	-10.8%	
CC(=O)c1ccc(O)c(C(N)=O)c1	-15.6% [at 35.3 µM]	
CC(=O)O[C@@H]1CC2C3CCc4cc(OC(=O)c5ccccc5)ccc4C3CCC2(C)[C@H]1OC(C)=O (stereo not given in full)	16% [at 35.3 µM]	
Clc1ccc2c(c1)Nc1ccccc1S2	1.69% [at 35.3 µM]	
C[C@H]1COc2c(C3(N)CC3)c(F)cc3c(=O)c(C(=O)O)cn1c23	-8.39% [at 35.3 µM]	
COC(=O)N/N=C/c1c[n+]([O-])c2ccccc2[n+]1[O-]		23.9 µM (active)
CCCc1ncc(C(=O)O)s1	-9.89% [at 35.3 µM]	
C[C@@H]1CCC[C@H](C)N1CCCC(O)(c1ccccc1)c1ccccn1 (stereo not given in full)	-16.9% [at 35.3 µM]	
COC(=O)c1cc(Cl)c(NC(C)=O)cc1OC	-0.163% [at 35.3 µM]	
CC/C=C\CCOC(=O)c1ccccc1	0.34%	
Cc1cc(C)c(N)c(Cl)c1	-0.947%	
CC(C)CC(O)Cc1ccccc1 (stereo not given)	-0.86%	
CC(C)(C)OC(=O)c1ccccc1C(=O)O	-9.38%	
CCOC(=O)CC	-8.07%	
